Source: PubChem BioAssay (NCI)
The panel holds about 79,000 compounds, 15% with a hit somewhere; the sample as a whole holds those more often. Unmarked numbers belong to inactive results. Activity calls are given as the source filed them. No stated cut-off is given here; in the data, active means growth inhibition above about 70%; inactive means the rest.

Experiment: NCI Yeast Anticancer Drug Screen. Data for the mec2-1 strain (AID 157)
Settings: S. cerevisiae mec2-1 strain, active compounds read high
Procedure: Growth inhibition of yeast strains with defined genetic alterations is measured as a screen for potential anti-cancer activity. Selected strains with alterations in DNA damage repair or cell cycle control were exposed to compounds and growth inhibition was measured relative to vehicle treated controls. The strain used in this assay is mec2-1

[1] = at 5.0 µM (retest, dose inferred, filed as 0.5)
[2] = at 50.0 µM (retest, dose inferred, filed as 5.0)

Row | SMILES | growth inhibition (at 1.2 µM) [%] | growth inhibition (at 3.7 µM) [%] | growth inhibition [1] | growth inhibition (at 11.0 µM) | growth inhibition (at 33.0 µM) | growth inhibition [2] | growth inhibition (at 50.0 µM) | growth inhibition (at 100.0 µM)
1 | CC(=O)CC(=O)/C=C/c1cccs1 | -36 | -38 | 94% (active) | -21% | 10% | 99% (active) | 50% | 77% (active)
2 | CCCc1[nH]nc(C(N)=O)c1N=NN(C)C | 1 | -1 | -44% | -14% | 11% | -15% | 14.1% | 63%
3 | Cc1cc(C(C)(C)CC(C)(C)C)cc(O)c1O | 29 | 37 | 97% (active) | 72% (active) | 95% (active) | 100% (active) | 91.9% (active) | 99% (active)
4 | CC(=O)Oc1ccc(C(=O)c2ccccc2)c(O)c1 | -31 | -5 | 64% | 2% | 26% | 99% (active) | 50% | 96% (active)
5 | C=C(C)[C@@H]1CCc2c(O)c(O)c(=O)cc(C)c2C1 | 2 | 22 | 41% | 32% | 61% | 99% (active) | 93% (active) | 98% (active)
